Experiment [1] has as its target Cytochrome P450 2C19 (Homo sapiens) (UniProt P33261). Description: qHTS Assay for Inhibitors and Substrates of Cytochrome P450 2C19 (AID 899). Further: nearly all actives have a fitted effect of over 60% in size. Further: potency means the concentration at half of the fitted maximal effect. The note with it: recombinant CYP2C19, luciferin-H EGE luminescence; series mostly up to 57.1 µM. The method in brief: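 Luminescent read-out of luciferin formed from Luciferin-H EGE (10uM, equal to KM). Enzyme 5nM in 50mM KPO4; compound added, 10 min at 37C, then NADPH regenerating system for 60 min at 37C. Full inhibition defined by 57uM ketoconazole.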
For orientation: Quantitative high-throughput screening tests each substance at several concentrations.

Experiment [2] deals with Guanine nucleotide-binding protein G(i) subunit alpha-1 (Homo sapiens) (UniProt P63096). Description: qHTS Assay for Inhibitors of RGS12 GoLoco Motif Activity (Green Fluorophore) (AID 879).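 Further: negative values mean loss of peptide binding seen as reduced polarization.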 The note with it: Galphai1/FITC-RGS12 GoLoco peptide, fluorescence polarization; series mostly up to 57.1 µM. In short, it runs like this:
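A drop in FITC polarization marked displacement of the FITC-tagged RGS12 GoLoco peptide (10 nM) from Gαi1 (50 nM). Compounds were incubated 10 min at room temperature in Tris pH 7.5 buffer containing 150 mM NaCl, 0.1 mM GDP and 0.05% NP40; unlabeled peptide titration served as control.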

Experiment [3] addresses Cytochrome P450 3A4 (Homo sapiens) (UniProt P08684). Briefly: qHTS Assay for Activators of Cytochrome P450 3A4 (AID 885). Further: nearly all actives have a fitted effect of over 65% in size. The note with it: recombinant CYP3A4, Luciferin-PPXE luminescence, 60 min; series mostly up to 57.1 µM. The method in brief: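 Luminescent readout of luciferin formed from 25 uM Luciferin-PPXE (KM level) by 20 nM CYP3A4 in 200 mM KPO4, with 60 min NADPH-driven reaction at room temperature after 10 min compound exposure. Ketoconazole (57 uM) defined 100% inhibition.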

Experiment [4] concerns the target Cytochrome P450 2D6 (Homo sapiens) (UniProt P10635). Description: qHTS Assay for Inhibitors and Substrates of Cytochrome P450 2D6 (AID 891). Further: nearly all actives have a fitted effect of over 60% in size. Further: potency means the concentration at half of the fitted maximal effect. The note with it: recombinant CYP2D6, luciferin-ME EGE luminescence; series mostly up to 57.1 µM. In short, it runs like this:
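Luminescent read-out of luciferin formed by 5 nM human CYP2D6 demethylating 30 uM Luciferin-ME EGE (Km level) over 60 min at room temperature after NADPH regeneration addition. Data normalized to full inhibition by 1.43 uM quinidine.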

Experiment [5] concerns the target Cytochrome P450 3A4 (Homo sapiens) (UniProt P08684). Description: qHTS Assay for Inhibitors and Substrates of Cytochrome P450 3A4 (AID 884). Further: nearly all actives have a fitted effect of over 50% in size. The note with it: recombinant CYP3A4, Luciferin-PPXE luminescence; series mostly up to 57.1 µM. In short, it runs like this: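 Luminescent readout of luciferin produced by CYP3A4 (20 nM) dealkylation of Luciferin-PPXE, 25 uM (its KM). NADPH-driven reaction ran 60 min at RT after 10 min compound preincubation; data scaled to 57 uM ketoconazole as 100% inhibition.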

Experiment [6] deals with Cytochrome P450 2C9 (Homo sapiens) (UniProt P11712). Briefly: qHTS Assay for Inhibitors and Substrates of Cytochrome P450 2C9 (AID 883). Further: nearly all actives have a fitted effect of over 60% in size. Further: potency means the concentration at half of the fitted maximal effect. The note with it: recombinant CYP2C9, luciferin-H luminescence, 60 min; series mostly up to 57.1 µM. In short, it runs like this:
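10nM CYP2C9 + 100uM Luciferin-H (=KM), 25mM KPO4; cpd 10 min 37C; NADPH regen, 60 min 37C; stop/detect with P450 Glo-Buffer 20 min; luminescence. Norm. to 57uM sulphaphenazole as full inhibition.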

Experiment [7] can be described thus: qHTS Assay for Identification of Small Molecule Antagonists for NFkB Signaling Pathway (AID 895; active means well fitted inhibition curve with a large enough effect in the signal ratio, with a control signal flat, not every such curve was filed as active; the % refers to the signal ratio). The note with it: NFkB beta-lactamase reporter cells, FRET ratio 460/530; series mostly up to 38.3 µM. The method in brief:
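ME-180 NFkB-bla cells (beta-lactamase under NFkB response element), plated overnight, treated with compound then 10 pM TNF alpha (about EC50) for 5 hrs at 37 C. LiveBLAzer FRET read at 460/530 nm emission, 405 nm excitation.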

Drawing on PubChem BioAssay (NCATS), this text covers Potency and outcome for 14 molecules.

Records with an inconclusive call do not appear. Entries that show only a call come without a potency. The source made the active and inactive calls. Unless noted, the call rests on the fitted dose curve; in most records, active means well fitted curve in the direction sought with a large enough effect; inconclusive means small, poorly fitted or top-dose-only effect, or another doubt; inactive means no such curve, though single readings can be large; an effect the other way counts as inactive or inconclusive.

Cytochrome P450 2C9 (Homo sapiens), sequence (P11712 whole entry, looked up): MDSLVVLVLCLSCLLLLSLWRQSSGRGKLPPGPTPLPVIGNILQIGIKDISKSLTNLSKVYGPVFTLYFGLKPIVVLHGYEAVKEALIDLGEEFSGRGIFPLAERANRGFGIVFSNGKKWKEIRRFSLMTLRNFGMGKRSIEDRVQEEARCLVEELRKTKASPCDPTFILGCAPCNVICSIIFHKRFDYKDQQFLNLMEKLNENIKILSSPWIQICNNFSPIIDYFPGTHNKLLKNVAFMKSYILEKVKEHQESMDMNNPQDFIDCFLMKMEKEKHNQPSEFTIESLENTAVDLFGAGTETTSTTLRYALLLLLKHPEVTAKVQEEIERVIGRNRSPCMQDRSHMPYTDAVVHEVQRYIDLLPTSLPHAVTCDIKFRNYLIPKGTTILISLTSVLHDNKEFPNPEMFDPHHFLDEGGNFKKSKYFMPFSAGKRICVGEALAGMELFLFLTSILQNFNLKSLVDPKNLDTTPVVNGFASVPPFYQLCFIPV
Guanine nucleotide-binding protein G(i) subunit alpha-1 (Homo sapiens), sequence (P63096 whole entry, looked up): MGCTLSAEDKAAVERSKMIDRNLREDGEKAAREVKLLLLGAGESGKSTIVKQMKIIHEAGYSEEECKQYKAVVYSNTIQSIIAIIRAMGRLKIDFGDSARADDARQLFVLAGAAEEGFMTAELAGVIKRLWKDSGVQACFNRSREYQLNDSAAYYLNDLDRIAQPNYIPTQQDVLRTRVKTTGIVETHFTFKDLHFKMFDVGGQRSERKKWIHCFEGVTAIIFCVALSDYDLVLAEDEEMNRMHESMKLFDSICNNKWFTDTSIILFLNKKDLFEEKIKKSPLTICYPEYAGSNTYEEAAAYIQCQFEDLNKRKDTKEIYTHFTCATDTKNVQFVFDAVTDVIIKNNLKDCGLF
Cytochrome P450 2C19 (Homo sapiens), sequence (P33261 whole entry, looked up): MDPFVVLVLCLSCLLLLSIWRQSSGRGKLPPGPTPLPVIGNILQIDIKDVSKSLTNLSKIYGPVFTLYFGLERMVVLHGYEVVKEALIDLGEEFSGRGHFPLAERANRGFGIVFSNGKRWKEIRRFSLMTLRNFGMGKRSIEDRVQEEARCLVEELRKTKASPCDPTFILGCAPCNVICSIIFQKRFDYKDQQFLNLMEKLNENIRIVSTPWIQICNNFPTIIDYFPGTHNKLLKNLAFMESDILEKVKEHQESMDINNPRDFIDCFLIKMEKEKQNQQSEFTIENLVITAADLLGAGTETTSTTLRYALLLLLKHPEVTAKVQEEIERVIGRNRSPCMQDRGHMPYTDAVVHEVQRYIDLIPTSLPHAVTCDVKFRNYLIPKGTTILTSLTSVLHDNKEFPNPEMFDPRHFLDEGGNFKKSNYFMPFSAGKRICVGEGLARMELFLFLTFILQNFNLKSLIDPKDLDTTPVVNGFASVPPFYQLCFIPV
Cytochrome P450 3A4 (Homo sapiens), sequence (P08684 whole entry, looked up): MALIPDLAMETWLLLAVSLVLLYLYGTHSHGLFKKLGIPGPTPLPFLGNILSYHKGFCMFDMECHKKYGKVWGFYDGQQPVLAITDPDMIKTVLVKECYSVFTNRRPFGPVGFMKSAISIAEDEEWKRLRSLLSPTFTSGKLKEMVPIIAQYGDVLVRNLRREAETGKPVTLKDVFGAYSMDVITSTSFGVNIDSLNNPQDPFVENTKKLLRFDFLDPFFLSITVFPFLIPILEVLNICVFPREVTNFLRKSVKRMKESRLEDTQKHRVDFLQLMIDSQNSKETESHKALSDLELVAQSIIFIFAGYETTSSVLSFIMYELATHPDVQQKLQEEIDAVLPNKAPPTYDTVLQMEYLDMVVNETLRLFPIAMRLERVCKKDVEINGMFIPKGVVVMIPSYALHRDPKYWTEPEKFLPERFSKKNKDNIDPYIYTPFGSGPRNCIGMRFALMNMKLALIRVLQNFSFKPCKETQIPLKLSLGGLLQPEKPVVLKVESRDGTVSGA
Cytochrome P450 2D6 (Homo sapiens), sequence (P10635 whole entry, looked up): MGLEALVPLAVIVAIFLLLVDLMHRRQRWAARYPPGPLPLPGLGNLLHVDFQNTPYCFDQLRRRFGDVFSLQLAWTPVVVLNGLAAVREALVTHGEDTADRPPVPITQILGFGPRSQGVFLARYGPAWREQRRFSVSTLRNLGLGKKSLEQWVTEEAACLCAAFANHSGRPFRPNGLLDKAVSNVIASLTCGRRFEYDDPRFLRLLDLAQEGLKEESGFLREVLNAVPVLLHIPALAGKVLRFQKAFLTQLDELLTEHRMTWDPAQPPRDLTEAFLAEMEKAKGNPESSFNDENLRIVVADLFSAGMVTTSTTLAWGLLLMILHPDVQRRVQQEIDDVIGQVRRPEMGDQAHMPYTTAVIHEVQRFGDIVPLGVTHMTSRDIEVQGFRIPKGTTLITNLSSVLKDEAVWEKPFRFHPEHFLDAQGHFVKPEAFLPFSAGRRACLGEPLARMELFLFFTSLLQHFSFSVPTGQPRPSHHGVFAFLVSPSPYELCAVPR

Turning to `NC(=O)c1ccc(-c2nc(-c3ccc4c(c3)OCO4)c(-c3ccccn3)[nH]2)cc1`, the Potency in experiment [1] was 2.51 µM (active).

In the case of `c1ccc2sc(C3(N4CCCCC4)CCCCC3)cc2c1`, the outcome in experiment [2] and in experiment [3] was inactive. Further, the Potency in experiment [4] was 3.16 µM (active).

As to `CCCCCCCCCCCCCCCC[N+](C)(C)C`, the Potency result in experiment [5] was “inactive”.

On to `CC(=O)NCCc1c[nH]c2ccccc12`, for which, in experiment [2], the molecule was classed as inactive. For the same molecule, the Potency result in experiment [6], in experiment [4] and in experiment [1] was “inactive” throughout.

As to `O=c1cccc2n1CC1CNC[C@H]2C1`, the Potency entry in experiment [6], in experiment [4] and in experiment [1] was “inactive” in each case. The result in experiment [3] was inactive.

Regarding `C[C@]12N[C@H](Cc3ccccc31)c1ccccc12`, the call in experiment [2] and in experiment [3] was inactive. Besides, the Potency result in experiment [7] is “inactive”.

In the case of `O=C(O)CCCOc1ccc(Cl)cc1Cl`, the Potency result in experiment [5] is “inactive”.

Regarding `CCCN(CCC)[C@@H]1CCc2ccc(O)cc2C1`, the molecule was called inactive in experiment [2]. Also, the Potency entry in experiment [6] and in experiment [7] was “inactive” in each case. In addition, the Potency in experiment [4] is 0.794 µM (active).

With `O=C(N[C@H]1CN2CCC1CC2)c1ccc(Cl)cc1`, in experiment [5], the Potency result is “inactive”.

With `CC1=NN=C(c2ccc(N)cc2)c2cc3c(cc2C1)OCO3`, the result in experiment [2] and in experiment [3] was inactive. The Potency in experiment [6] was 1.26 µM (active); in experiment [1], 7.94 µM (active).

Take `Nc1ccccc1N`: the outcome in experiment [3] was inactive.

Turning to `O=C(O)Cc1cnc[nH]1`, the call in experiment [2] and in experiment [3] was inactive.

Consider `CCCN1CCO[C@@H]2c3cc(O)ccc3OC[C@@H]21`, for which the outcome in experiment [3] was inactive.

In the case of `CC(C)c1ccc2c(c1)c(SC(C)(C)C)c(CC(C)(C)C(=O)O)n2Cc1ccc(Cl)cc1`, the Potency in experiment [6] is 6.31 µM (active). The result in experiment [3] was inactive.
